Reference: PubChem BioAssay AID1159580 (chemical genetic matrix, 2015)
Hit rate of the full screen: of about 5,500 compounds, about 2,000 (36%) were called active. About 18% were inconclusive and are not listed. No stated cut-off is given here; in the data, active means normalized growth mostly below about 0.91 (no sharp cut-off); inconclusive means no clear call, values can overlap the other calls; inactive means mostly above about 0.92. The list shows a part of the results.

Assay: chemical genetic growth profiling, strain panel (AID 1159580);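 further: tested at 20 µM; growth read once vehicle control cultures reached saturation at 30 °C; 1 = growth at the plate median or of vehicle wells; lower values mean less growth of the strain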
Conditions: growth OD

Measured: normalized growth

COP(N)(=O)SC (configuration not stated)
inactive: S. cerevisiae deletion strains, locus YJR075W, strain HOC1, active compounds read low 1.01 | S. cerevisiae deletion strains, locus YKL009W, strain mrt4, active compounds read low 1 | S. cerevisiae deletion strains, locus YKL068W, active compounds read low 0.999 | S. cerevisiae deletion strains, locus YKL085W, strain MDH1 (second series), active compounds read low 1 | S. cerevisiae deletion strains, locus YKL085W, strain MDH1, active compounds read low 1 | S. cerevisiae deletion strains, locus YKL160W, strain elf1, active compounds read low 0.995 | S. cerevisiae deletion strains, locus YKL190W, strain CNB1, active compounds read low 1 | S. cerevisiae deletion strains, locus YKR001C, strain vps1, active compounds read low 1.03 | S. cerevisiae deletion strains, locus YKR026C, strain gcn3, active compounds read low 0.995 | S. cerevisiae deletion strains, locus YKR091W, strain srl3, active compounds read low 1 | S. cerevisiae deletion strains, locus YLL001W, strain dnm1, active compounds read low 0.981 | S. cerevisiae deletion strains, locus YLL026W, active compounds read low 0.996 | S. cerevisiae deletion strains, locus YLL041C, strain sdh2, active compounds read low 1 | S. cerevisiae deletion strains, locus YLR027C, strain aat2, active compounds read low 0.999 | S. cerevisiae deletion strains, locus YLR039C, strain RIC1, active compounds read low 1.04 | S. cerevisiae deletion strains, locus YLR058C, strain SHM2, active compounds read low 1.01 | S. cerevisiae deletion strains, locus YLR102C, strain apc9, active compounds read low 1.02 | S. cerevisiae deletion strains, locus YLR113W, strain HOG1, active compounds read low 0.963 | S. cerevisiae deletion strains, locus YLR221C, strain rsa3, active compounds read low 0.991 | S. cerevisiae deletion strains, locus YLR258W, strain gsy2, active compounds read low 1.01 | S. cerevisiae deletion strains, locus YLR262C, strain YPT6 (second series), active compounds read low 1.01 | S. cerevisiae deletion strains, locus YLR262C, strain YPT6, active compounds read low 1.02 | S. cerevisiae deletion strains, locus YLR268W, strain sec22, active compounds read low 1.01 | S. cerevisiae deletion strains, locus YLR320W, strain mms22, active compounds read low 1.01 | S. cerevisiae deletion strains, locus YLR330W, strain CHS5, active compounds read low 1 | S. cerevisiae deletion strains, locus YLR342W, strain FKS1 (second series), active compounds read low 1.03 | S. cerevisiae deletion strains, locus YLR342W, strain FKS1, active compounds read low 1.01 | S. cerevisiae deletion strains, locus YLR357W, strain rsc2, active compounds read low 1.02 | S. cerevisiae deletion strains, locus YLR370C, strain arc18, active compounds read low 1.01 | S. cerevisiae deletion strains, locus YLR371W, strain rom2, active compounds read low 1.02 | S. cerevisiae deletion strains, locus YLR384C, strain iki3, active compounds read low 1 | S. cerevisiae deletion strains, locus YLR418C, strain cdc73, active compounds read low 1.01 | S. cerevisiae deletion strains, locus YML016C, strain PPZ1, active compounds read low 0.992 | S. cerevisiae deletion strains, locus YML032C, strain rad52, active compounds read low 1.03 | S. cerevisiae deletion strains, locus YML120C, strain ndi1, active compounds read low 1 | S. cerevisiae deletion strains, locus YML124C, strain tub3, active compounds read low 1.01 | S. cerevisiae deletion strains, locus YMR058W, strain fet3, active compounds read low 1.01 | S. cerevisiae deletion strains, locus YMR078C, strain ctf18, active compounds read low 1.02 | S. cerevisiae deletion strains, locus YMR125W, strain sto1, active compounds read low 1.01 | S. cerevisiae deletion strains, locus YMR129W, active compounds read low 0.992 | S. cerevisiae deletion strains, locus YMR205C, strain PFK2, active compounds read low 1.02 | S. cerevisiae deletion strains, locus YMR223W, strain ubp8, active compounds read low 1.02 | S. cerevisiae deletion strains, locus YMR231W, strain pep5, active compounds read low 1.01 | S. cerevisiae deletion strains, locus YMR263W, strain SAP30, active compounds read low 0.994 | S. cerevisiae deletion strains, locus YMR307W, strain GAS1, active compounds read low 1.02 | S. cerevisiae deletion strains, locus YNL067W, strain RPL9B, active compounds read low 0.99 | S. cerevisiae deletion strains, locus YNL071W, strain lat1, active compounds read low 1 | S. cerevisiae deletion strains, locus YNL128W, strain TEP1, active compounds read low 0.991 | S. cerevisiae deletion strains, locus YNL153C, strain GIM3, active compounds read low 0.996 | S. cerevisiae deletion strains, locus YNL183C, strain NPR1, active compounds read low 0.985 | S. cerevisiae deletion strains, locus YNL209W, strain ssb2, active compounds read low 1 | S. cerevisiae deletion strains, locus YNL233W, strain BNI4, active compounds read low 0.992 | S. cerevisiae deletion strains, locus YNL248C, strain rpa49, active compounds read low 0.969 | S. cerevisiae deletion strains, locus YNL250W, strain rad50, active compounds read low 1.01 | S. cerevisiae deletion strains, locus YNL271C, strain bni1, active compounds read low 1.01 | S. cerevisiae deletion strains, locus YNL298W, strain CLA4, active compounds read low 1.02 | S. cerevisiae deletion strains, locus YNL307C, strain MCK1, active compounds read low 1.03 | S. cerevisiae deletion strains, locus YNL322C, strain KRE1 (second series), active compounds read low 1 | S. cerevisiae deletion strains, locus YNL322C, strain KRE1, active compounds read low 0.999 | S. cerevisiae deletion strains, locus YNR049C, strain mso1, active compounds read low 0.996 | S. cerevisiae deletion strains, locus YNR052C, strain pop2, active compounds read low 1.02 | S. cerevisiae deletion strains, locus YOL006C, strain TOP1, active compounds read low 1.03 | S. cerevisiae deletion strains, locus YOL012C, strain htz1 0.95 | S. cerevisiae deletion strains, locus YOL147C, strain pex11, active compounds read low 1.02 | S. cerevisiae deletion strains, locus YOR001W, strain rrp6, active compounds read low 0.979 | S. cerevisiae deletion strains, locus YOR061W, strain CKA2, active compounds read low 0.994 | S. cerevisiae deletion strains, locus YOR069W, strain VPS5, active compounds read low 1 | S. cerevisiae deletion strains, locus YOR070C, strain gyp1, active compounds read low 1.01 | S. cerevisiae deletion strains, locus YOR080W, strain dia2, active compounds read low 1 | S. cerevisiae deletion strains, locus YOR083W, strain WHI5, active compounds read low 0.999 | S. cerevisiae deletion strains, locus YOR106W, strain vam3, active compounds read low 0.993 | S. cerevisiae deletion strains, locus YOR136W, strain idh2, active compounds read low 1.01 | S. cerevisiae deletion strains, locus YOR144C, strain elg1, active compounds read low 1.01 | S. cerevisiae deletion strains, locus YOR184W, strain ser1, active compounds read low 1.03 | S. cerevisiae deletion strains, locus YOR231W, strain MKK1, active compounds read low 1.05 | S. cerevisiae deletion strains, locus YOR265W, strain rbl2, active compounds read low 1.01 | S. cerevisiae deletion strains, locus YOR270C, strain vph1, active compounds read low 0.987 | S. cerevisiae deletion strains, locus YOR290C, strain snf2, active compounds read low 1 | S. cerevisiae deletion strains, locus YOR316C, strain cot1, active compounds read low 1.01 | S. cerevisiae deletion strains, locus YPL051W, strain arl3, active compounds read low 1 | S. cerevisiae deletion strains, locus YPL055C, strain LGE1, active compounds read low 0.984 | S. cerevisiae deletion strains, locus YPL078C, strain atp4, active compounds read low 0.986 | S. cerevisiae deletion strains, locus YPL106C, strain sse1, active compounds read low 1 | S. cerevisiae deletion strains, locus YPL240C, strain hsp82, active compounds read low 1 | S. cerevisiae deletion strains, locus YPL241C, strain CIN2, active compounds read low 0.994 | S. cerevisiae deletion strains, locus YPL256C, strain CLN2, active compounds read low 1.06 | S. cerevisiae deletion strains, locus YPR119W, strain clb2, active compounds read low 1.01 | S. cerevisiae deletion strains, locus YPR141C, strain kar3, active compounds read low 1.01 | S. cerevisiae deletion strains, locus YPR163C, strain tif3, active compounds read low 1.02 | S. cerevisiae deletion strains, locus YPR167C, strain met16, active compounds read low 1.01 | S. cerevisiae deletion strains, strain wtn01, active compounds read low 1.01 | S. cerevisiae strains, strain wild type, active compounds read low 0.996
